This is a sample that favours compounds with a hit; in the whole collection about 5.4% have one here.
Marburg entry inh = Marburg virus entry inhibition; Marburg virus pseudotyped entry inhibition, cell reporter; Potency, µM (top dose mostly 37.8 µM), usual class: inhibitors; 300,000 compounds, 1.8% hits; calls by dose curve; tested in HEK293 cells
Vaccinia mCherry = inhibitors of vaccinia virus infection (mCherry reporter signal). Vaccinia virus mCherry reporter infection, fluorescence. Potency, µM (doses to about 36.5 µM), most hits filed as inhibitors. 310,000 compounds, 0.63% hits; calls by dose curve; tested in A549 cells; note: nearly all actives have a fitted effect of over 35% in size
LASV entry inh = blocks Lassa virus binding to or entry into cells; Lassa virus pseudotype entry inhibition, cell reporter; Potency, µM (doses to about 37.9 µM), actives largely listed as inhibitors; 300,000 compounds, 1.2% hits; AID 540256; calls by dose curve; tested in HEK293 cells; note: nearly all actives have a fitted effect of over 50% in size
FMDV antiviral = antivirals against foot and mouth disease virus | Potency, µM (series often up to 57.9 µM), most hits filed as inhibitors | FMDV antiviral cell-based qHTS | 410,000 compounds, 1.2% hits | AID 1159524; calls by dose curve; tested in HEK293T cells; note: read-out not given here; nearly all actives have a fitted effect of over 45% in size
Sm TGR block = S. mansoni TGR enzyme inhibition; Potency, µM (series often up to 114 µM), most hits filed as inhibitors; AID 485364; Q962Y6; 360,000 compounds, 3% hits; purified TGR, DTNB reduction, TNB absorbance 405 nm; active = well fitted inhibition curve with a large enough effect; inconclusive = small, poorly fitted or top-dose-only effect; inactive = no such curve, though single readings can be large or run the other way; note: nearly all actives have a fitted effect of over 60% in size
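First, TGR (20 nM dispensed) and NADPH were mixed with compound. Second, a 15 min room-temperature incubation followed. Third, further NADPH and then DTNB were added to start the reaction. Finally, TNB absorbance was monitored kinetically.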
VACV Venus inh = inhibitors of vaccinia virus (Venus reporter) | Vaccinia virus Venus reporter expression, fluorescence | AID 720580 | Potency, µM (top dose mostly 36.5 µM), most hits filed as inhibitors | 330,000 compounds, 0.46% hits; calls by dose curve; tested in A549 cells; note: nearly all actives have a fitted effect of over 30% in size
Each line names hits and unclear results; the compound was inactive in the other large screens.

O=C1NC(=S)S/C1=C\c1ccc(SCc2ccco2)o1	Sm TGR block 1.3µM (no result: Vaccinia mCherry, VACV Venus inh)
CCOCCOC(=O)c1ccc(NC(=O)/C=C/c2ccc(OC)c(OC)c2)cc1	FMDV antiviral 20µM (no result: Marburg entry inh)
C/C(CC(=O)Nc1ccc(N(C)C)cc1)=N\NC(=O)c1ccccn1	Marburg entry inh inconclusive, Sm TGR block inconclusive (no result: Vaccinia mCherry)
CCCCCC(=O)Nc1cccc(C2=NOC3(C2)C[C@@H](C(N)=O)N(C(=O)CC(c2ccccc2)c2ccccc2)C3)c1 (stereo partly drawn)	FMDV antiviral inconclusive, VACV Venus inh 13µM (no result: Marburg entry inh, LASV entry inh)
Cc1ccc(NC(=O)/C(C#N)=C/c2cn(CC(=O)NCc3ccco3)c3ccccc23)cc1C	none
Cc1ccc(-c2nc3cc(NC(=O)C(C)C)ccc3o2)cc1	Marburg entry inh inconclusive, LASV entry inh 11µM, VACV Venus inh inconclusive (no result: Vaccinia mCherry)
CN(Cc1nc(-c2ccc(Cl)cc2)no1)S(=O)(=O)c1ccccc1	none
C#CCOc1ccccc1/C=N/NC(=O)c1ccccc1OCc1ccccc1	FMDV antiviral 18µM (no result: Marburg entry inh, Vaccinia mCherry, LASV entry inh, VACV Venus inh)
Nc1ccn([C@@H]2O[C@H](CO)[C@@H](O)[C@@H]2O)c(=O)n1	Marburg entry inh inconclusive, Vaccinia mCherry 0.5µM, LASV entry inh inconclusive, VACV Venus inh inconclusive
CCOCCCNC(=O)c1ccc(N(C)S(=O)(=O)c2ccc(OC)cc2)cc1	none (no result: Vaccinia mCherry, VACV Venus inh)
O=C(NCCc1ccccc1)c1ccc2nccnc2c1	Marburg entry inh 1.3µM, LASV entry inh 2.8µM
Cn1cccc1C(=O)N1CCC2(CCN(C(=O)Nc3cccc(C#N)c3)CC2)CC1	none (no result: Marburg entry inh, Vaccinia mCherry, LASV entry inh, Sm TGR block, VACV Venus inh)
CC(=O)Nc1ccc(C=C(C(C)=O)C(C)=O)cc1	FMDV antiviral 32µM, Sm TGR block inconclusive
O=C(c1ccc(O)cc1)c1ccc(C(=O)c2ccc(O)cc2)cc1	Marburg entry inh inconclusive, Vaccinia mCherry inconclusive, LASV entry inh inconclusive
COC(=O)c1cccc(C(=O)NCc2nc(-c3ccccc3NC(C)=O)oc2C)c1	none (no result: Marburg entry inh, LASV entry inh, Sm TGR block)
CC(C)CCNC(=O)c1cc(-c2ccco2)nc2ccccc12	Sm TGR block 39.8µM (no result: Vaccinia mCherry, VACV Venus inh)
Cc1ccccc1CNC(=O)c1cccc(NC(=O)N2CCSc3ncccc32)c1	FMDV antiviral inconclusive (no result: Marburg entry inh)
COC(=O)Cc1[nH]nc2c1C(C1C=CCCC1)C(C#N)=C(N)O2 (stereo not drawn)	FMDV antiviral 15.8µM (no result: Vaccinia mCherry)
O=C(c1cnn(-c2nccc(-c3ccco3)n2)c1C1CC1)N1CCCCC1c1cccnc1 (stereo not drawn)	none (no result: Marburg entry inh, LASV entry inh, Sm TGR block)
COc1ccc(N2CCN(C(=O)CCS(=O)(=O)c3cccc4nsnc34)CC2)cc1	Sm TGR block inconclusive
Cc1ccc(N(CC(=O)NCc2ccco2)C(=O)CNS(=O)(=O)c2ccc(F)cc2)c(C)c1	Marburg entry inh inconclusive
O=C(c1ccco1)N1CCN(C(=O)c2ccc(COc3ccc4c(c3)CCC4)o2)CC1	Marburg entry inh inconclusive, LASV entry inh 14µM, FMDV antiviral inconclusive, Sm TGR block inconclusive, VACV Venus inh inconclusive
Cc1ccc(Cl)cc1NC(=O)N1CCC(CN2CCc3ccccc3C2)CC1	none (no result: Marburg entry inh)
Clc1cccc(Cl)c1CO/N=C/c1c(-c2ccccc2)nc2n1CCS2	Marburg entry inh 20.6µM, LASV entry inh inconclusive (no result: Vaccinia mCherry, VACV Venus inh)
C/C=C/C=C\C(=O)Nc1cccc(C2=NOC3(C2)C[C@H](C(N)=O)N(C(=O)/C=C/C)C3)c1 (stereo partly drawn)	Sm TGR block 2.8µM (no result: Marburg entry inh, LASV entry inh)
COc1ccc(CCNC(=O)Cn2nnc(-c3cccc(C(F)(F)F)c3)n2)cc1OC	none
O=C1CCCC(=O)C1C1c2ccccc2CCN1C(=O)CCl (stereo not drawn)	Sm TGR block 45µM
CCN(Cc1ccncc1)Cc1ccc2c(c1)CN(C(=O)c1ccc(OC)cc1)CCO2	none (no result: Marburg entry inh, LASV entry inh, Sm TGR block)
O=C(NCc1ccc(F)cc1F)[C@@H]1CCCN1C(=O)[C@@H]1CCCN1	none (no result: Marburg entry inh, LASV entry inh, Sm TGR block)
O=C(O)c1ccc(N/N=C/c2c[nH]c3ccccc23)cc1	FMDV antiviral 6.3µM (no result: Marburg entry inh, Vaccinia mCherry, LASV entry inh, VACV Venus inh)
Cc1cc(O)c(C(c2ccccc2)N2CCC(C)CC2)c(=O)n1Cc1ccco1 (stereo not drawn)	Sm TGR block 28µM (no result: Marburg entry inh)
O=C1NC(=S)NC(=O)C1=Cc1ccc2c(c1)CCN2CCCCl	FMDV antiviral inconclusive, Sm TGR block 14.1µM (no result: Marburg entry inh, Vaccinia mCherry, LASV entry inh, VACV Venus inh)
CC(C)c1ccc(/C=C(\c2nc3ccccc3[nH]2)S(=O)(=O)c2ccccc2)cc1	Marburg entry inh inconclusive, Vaccinia mCherry 8.91µM, LASV entry inh inconclusive, FMDV antiviral 10µM, VACV Venus inh 10µM

Screening data (PubChem)
